Screen size: about 5,500 compounds; about 2,000 (36%) were called active. Another 18% or so got no clear call; they are omitted. No stated cut-off is given here; in the data, active means normalized growth mostly below about 0.91 (no sharp cut-off); inconclusive means no clear call, values can overlap the other calls; inactive means mostly above about 0.92. Some of the results follow.
Assay: chemical genetic growth profiling, strain panel (AID 1159580);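 further: tested at 20 µM; growth read once vehicle control cultures reached saturation at 30 °C; 1 = growth at the plate median or of vehicle wells; lower values mean less growth of the strain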
Conditions: S. cerevisiae deletion strains, growth OD

Measured: normalized growth

O=c1c2ccccc2oc2ccc(O)cc12
inactive: locus YBR021W, strain FUR4, active compounds read low 1.13 | locus YBR229C, strain ROT2, active compounds read low 0.952 | locus YDR101C, strain arx1, active compounds read low 0.922 | locus YDR388W, active compounds read low 0.937 | locus YER110C, active compounds read low 0.919 | locus YER155C, strain BEM2, active compounds read low 0.978 | locus YER167W, strain BCK2, active compounds read low 0.949 | locus YGL078C, strain dbp3, active compounds read low 0.962 | locus YGR252W, strain gcn5, active compounds read low 0.847 | locus YHR079C, strain IRE1 (second series), active compounds read low 0.961 | locus YHR094C, strain hxt1, active compounds read low 0.977 | locus YHR200W, strain rpn10, active compounds read low 0.956 | locus YIL073C, strain SPO22, active compounds read low 0.815 | locus YIL125W, strain kgd1, active compounds read low 0.962 | locus YIR030C, strain dcg1, active compounds read low 0.933 | locus YJL134W, strain LCB3, active compounds read low 0.941 | locus YJL168C, strain set2, active compounds read low 0.948 | locus YJR043C, strain POL32, active compounds read low 0.981 | locus YKL009W, strain mrt4, active compounds read low 0.939 | locus YKL068W, active compounds read low 1.01 | locus YKL085W, strain MDH1 (second series), active compounds read low 0.976 | locus YKL085W, strain MDH1, active compounds read low 0.976 | locus YLR102C, strain apc9, active compounds read low 0.984 | locus YLR342W, strain FKS1 (second series), active compounds read low 0.918 | locus YML124C, strain tub3, active compounds read low 0.945 | locus YMR078C, strain ctf18, active compounds read low 0.938 | locus YMR307W, strain GAS1, active compounds read low 0.881 | locus YNL067W, strain RPL9B, active compounds read low 0.871 | locus YNL250W, strain rad50, active compounds read low 0.917 | locus YNL298W, strain CLA4, active compounds read low 0.941 | locus YNL322C, strain KRE1, active compounds read low 0.948 | locus YOL012C, strain htz1 1.06 | locus YOR061W, strain CKA2, active compounds read low 0.924 | locus YOR136W, strain idh2, active compounds read low 0.957 | locus YOR144C, strain elg1, active compounds read low 0.943 | locus YOR316C, strain cot1, active compounds read low 0.967 | locus YPL055C, strain LGE1, active compounds read low 0.827 | locus YPL241C, strain CIN2, active compounds read low 0.941 | locus YPR119W, strain clb2, active compounds read low 0.949 | locus YPR141C, strain kar3, active compounds read low 0.965 | locus YPR167C, strain met16, active compounds read low 0.934 | strain wtn01, active compounds read low 0.931
active: locus YCL029C, strain bik1, active compounds read low 0.865 | locus YDL035C, strain GPR1, active compounds read low 0.814 | locus YDL074C, strain BRE1, active compounds read low 0.737 | locus YDL101C, strain DUN1, active compounds read low 0.791 | locus YDL134C, strain PPH21, active compounds read low 0.759 | locus YDL185W, strain tfp1, active compounds read low 0.901 | locus YDL192W, strain arf1, active compounds read low 0.864 | locus YDR162C, strain NBP2, active compounds read low 0.368 | locus YDR318W, strain mcm21, active compounds read low 0.896 | locus YDR502C, strain sam2, active compounds read low 0.895 | locus YEL061C, strain CIN8, active compounds read low 0.863 | locus YGL086W, strain mad1, active compounds read low 0.854 | locus YGL248W, strain PDE1, active compounds read low 0.811 | locus YGR078C, strain PAC10, active compounds read low 0.736 | locus YGR135W, strain pre9, active compounds read low 0.856 | locus YHR030C, strain SLT2, active compounds read low 0.738 | locus YHR129C, strain ARP1, active compounds read low 0.889 | locus YIL066C, strain RNR3, active compounds read low 0.767 | locus YJL095W, strain BCK1, active compounds read low 0.516 | locus YJL187C, strain SWE1 (second series), active compounds read low 0.828 | locus YKR001C, strain vps1, active compounds read low 0.509 | locus YLR039C, strain RIC1, active compounds read low 0.49 | locus YLR058C, strain SHM2, active compounds read low 0.886 | locus YLR262C, strain YPT6, active compounds read low 0.461 | locus YLR268W, strain sec22, active compounds read low 0.859 | locus YLR330W, strain CHS5, active compounds read low 0.834 | locus YLR371W, strain rom2, active compounds read low 0.894 | locus YLR418C, strain cdc73, active compounds read low 0.786 | locus YML016C, strain PPZ1, active compounds read low 0.915 | locus YML032C, strain rad52, active compounds read low 0.757 | locus YMR223W, strain ubp8, active compounds read low 0.895 | locus YMR263W, strain SAP30, active compounds read low 0.833 | locus YNL233W, strain BNI4, active compounds read low 0.782 | locus YNL271C, strain bni1, active compounds read low 0.915 | locus YNL307C, strain MCK1, active compounds read low 0.63 | locus YNR052C, strain pop2, active compounds read low 0.871 | locus YOL147C, strain pex11, active compounds read low 0.926 | locus YOR069W, strain VPS5, active compounds read low 0.919 | locus YOR184W, strain ser1, active compounds read low 0.746 | locus YPR163C, strain tif3, active compounds read low 0.772

Source: PubChem BioAssay AID1159580 (chemical genetic matrix, 2015)
